Yeast superoxide: lowers age-related superoxide in aged yeast cells; S. cerevisiae aged cells, superoxide DHE fluorescence; active compounds read low; superoxide response (% of plate mean), % at 10 µM; 330,000 compounds, 0.18% hits; AID 2690;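 active = superoxide response under a set limit, about three screen SD below normal, cut at about 65% in these data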;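 note: yeast aged for seven days with compound at 30 °C before DHE staining; 100% = average MFI of all compound-treated wells on the plate with controls excluded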
NR3A LBD binder: modulators (binders) of human NR3A ligand-binding domain. NR3A LBD differential scanning fluorimetry, Tm shift; 0% = protein alone, 100% = glycine-bound protein. Tm shift relative to glycine control, % at 25 µM. 340,000 compounds, 2.5% hits. AID 1259313;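 active = melting temperature shift of at least 10% of the positive control shift, at one fixed dose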
NALP1 yeast inh: blocks the NALP1 inflammasome reconstituted in yeast; 280,000 compounds, 0.61% hits; inhibition, % at 10 µM; S. cerevisiae NALP1/ASC/caspase-1 growth, X-gal OD620, 72 h; AID 2071; in the data active = inhibition mostly above about 24%, no sharp cut-off; inactive = mostly below about 32%
dFosB activator: activators of mouse delta FosB homodimer; P13346; purified delta FosB, TAMRA-CDK5 oligo fluorescence polarization; percent of positive-control signal above neutral wells; activation, % at 25 µM; 340,000 compounds, 0.99% hits; AID 493131;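 active = mean activation above about 17%, with every replicate also reaching it, limit read from the data, passing the limit was not always enough; inconclusive = only one of the two conditions met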
Target sequence (P13346 whole entry, looked up): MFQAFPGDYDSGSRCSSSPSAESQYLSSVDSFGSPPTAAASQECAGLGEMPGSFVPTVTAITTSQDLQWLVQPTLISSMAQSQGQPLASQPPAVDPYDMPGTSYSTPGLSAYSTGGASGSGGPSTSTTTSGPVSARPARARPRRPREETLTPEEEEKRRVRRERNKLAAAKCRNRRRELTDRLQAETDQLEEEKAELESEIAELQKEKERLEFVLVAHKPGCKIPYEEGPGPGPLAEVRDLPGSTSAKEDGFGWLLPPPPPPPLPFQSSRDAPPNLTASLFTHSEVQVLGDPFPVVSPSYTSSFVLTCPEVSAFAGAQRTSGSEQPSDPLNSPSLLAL
UBC13 polyUb: blocks human UBC13 polyubiquitin chain formation; TR-FRET; inhibition, % at 20 µM; 330,000 compounds, 0.47% hits; in the data active = inhibition above about 45%, passing the limit was not always enough; inconclusive = no clear call, values can overlap the other calls
Target sequence (P61088 whole entry, looked up): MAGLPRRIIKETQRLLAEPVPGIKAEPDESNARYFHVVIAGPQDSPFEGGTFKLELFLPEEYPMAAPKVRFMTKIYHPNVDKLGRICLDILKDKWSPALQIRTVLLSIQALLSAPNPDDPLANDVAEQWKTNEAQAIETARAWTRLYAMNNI
* marks the source's active call; other numbers are inactive results. Sampled rows, rich in hits. Any-hit rate of the full collection: about 4.3%.

What do the screens show for `CC(=O)N1CCc2cc(S(=O)(=O)CCC(=O)NCCc3ccc(Cl)cc3)ccc21`?
Yeast superoxide: 106.8; NR3A LBD binder: 0.7; NALP1 yeast inh: 11.2; dFosB activator: -6.1; UBC13 polyUb: 5.3

How did COc1ccccc1NC(=O)c1ccc(NC(=O)c2cc3c(s2)CCC3)cc1 do in these assays?
Yeast superoxide: 92.2; NR3A LBD binder: 30.4*; NALP1 yeast inh: 26.1; dFosB activator: -13.4; UBC13 polyUb: 34.4

How did CC(=O)Oc1ccc2c(=O)c(-c3nc4ccccc4s3)coc2c1 do in these assays?
Yeast superoxide: 92.8; NR3A LBD binder: -0.3; NALP1 yeast inh: 28.0*; dFosB activator: -22.6; UBC13 polyUb: 1.8

What do the screens show for `CC(=O)N1CC[n+]2c(-c3ccc(Cl)cc3)csc21`?
Yeast superoxide: 92.3; NR3A LBD binder: 19.9*; NALP1 yeast inh: 43.4; dFosB activator: -1.1; UBC13 polyUb: 2.5

How did COc1ccc(-c2cc(C(F)F)n3ncc(C(=O)Nc4cc(C)on4)c3n2)cc1 do in these assays?
Yeast superoxide: 89.6; NR3A LBD binder: 1.3; NALP1 yeast inh: 42.9*; dFosB activator: -25.9; UBC13 polyUb: 13.1

What do the screens show for `C#CCOCCOCCOCCNc1nc(N2CCN(C(=O)C(Cc3cc4ccccc4[nH]3)n3cc(C(N)C(C)CC)nn3)CC2)nc(N2CCN(C(=O)C(Cc3cc4ccccc4[nH]3)n3cc(C(N)C(C)CC)nn3)CC2)n1` (stereo unspecified)?
NR3A LBD binder: -6.5; NALP1 yeast inh: 21.7; dFosB activator: inconclusive; UBC13 polyUb: 93.7*

How did COc1ccc(-c2cccc(-c3cc(=O)oc4cc(OC)cc(OC)c34)c2)cc1 do in these assays?
Yeast superoxide: 115.0; NR3A LBD binder: 15.4*; dFosB activator: -3.6

Results for O=C(O)C(Nc1nc(C(F)(F)F)nc2ccccc12)c1ccccc1 (stereo unspecified) ?
Yeast superoxide: 100.3; NR3A LBD binder: 0.7; NALP1 yeast inh: 1.0; dFosB activator: -3.4; UBC13 polyUb: 7.6

Results for Cc1ccc(F)cc1S(=O)(=O)NCc1ccc(N2CCN(C)CC2)cc1 ?
Yeast superoxide: 95.3; NR3A LBD binder: 2.1; NALP1 yeast inh: 31.3*; UBC13 polyUb: 9.6

Results for Cn1c(C(=O)NCCCN2CCN(c3ccccc3F)CC2)cc2c(=O)[nH]c3ccccc3c21 ?
Yeast superoxide: 93.5; NR3A LBD binder: 16.8*; NALP1 yeast inh: 9.9; dFosB activator: 4.2; UBC13 polyUb: 12.6

What do the screens show for `Cc1ccc(NC(=O)Nc2cccc3ccccc23)cc1`?
Yeast superoxide: 113.6; NR3A LBD binder: -11.2; NALP1 yeast inh: 13.0; dFosB activator: 5.6; UBC13 polyUb: -7.3

How did CC(C#N)(CCc1ccccn1)CCc1ccccn1 do in these assays?
NR3A LBD binder: 0.5; dFosB activator: 9.4

Results for O=C(CCCn1c(=S)[nH]c2cc3c(cc2c1=O)OCO3)NCc1cccc(Cl)c1 ?
Yeast superoxide: 82.8; NR3A LBD binder: -5.6; NALP1 yeast inh: -10.3; dFosB activator: 9.0; UBC13 polyUb: 19.5

What do the screens show for `COc1ccc(-c2cn(CCN)c(-c3ccncc3)n2)cc1`?
Yeast superoxide: 90.5; NR3A LBD binder: 5.7; dFosB activator: -5.3; UBC13 polyUb: -1.6

Results for COc1ccc(NC(=O)c2cc(S(=O)(=O)N3CCCCC3)ccc2C)cc1S(=O)(=O)N1CCOCC1 ?
NR3A LBD binder: -2.4; dFosB activator: -6.4

How did C=C(C)COc1ccc(-c2[nH]ncc2-c2ccc(Br)cc2)c(O)c1 do in these assays?
Yeast superoxide: 76.4; NR3A LBD binder: 29.5*; NALP1 yeast inh: 18.6; dFosB activator: 4.7; UBC13 polyUb: 14.4

Results for O=S(=O)(NC(=NCc1ccccc1)c1ccccc1)c1ccccc1 ?
Yeast superoxide: 98.2; NR3A LBD binder: 0.2; NALP1 yeast inh: -12.2; dFosB activator: -8.6; UBC13 polyUb: 6.0

How did CC(C)C(=O)Nc1nnc(-c2ccccc2)o1 do in these assays?
Yeast superoxide: 110.3; NR3A LBD binder: -0.7; NALP1 yeast inh: 0.6; dFosB activator: -1.8; UBC13 polyUb: 4.7

What do the screens show for `CCOc1ccc(S(=O)(=O)N2CCCCC2)cc1NC(=O)c1c(CC)noc1C`?
Yeast superoxide: 110.0; NR3A LBD binder: 0.3; dFosB activator: -8.5; UBC13 polyUb: 2.4

Results for CS(=O)(=O)c1ccc2nc(NC(=O)Nc3ccc(Cl)c(Cl)c3)sc2c1 ?
Yeast superoxide: 108.8; NR3A LBD binder: 31.4*; NALP1 yeast inh: 27.8; dFosB activator: inconclusive; UBC13 polyUb: -0.5

How did COc1ccc(-c2nnc3ccc(SCC(=O)Nc4nc5ccccc5s4)nn23)cc1OC do in these assays?
Yeast superoxide: 90.7; NR3A LBD binder: 4.5; NALP1 yeast inh: 10.8; dFosB activator: 6.1; UBC13 polyUb: -4.3

What do the screens show for `Cc1ccc(NC(=O)CCN2C(=O)c3cccc4cccc(c34)C2=O)cc1`?
Yeast superoxide: 85.7; NR3A LBD binder: 4.6; NALP1 yeast inh: 11.4; dFosB activator: 5.8; UBC13 polyUb: -5.9

How did CC(NC(=O)COC(=O)c1ccc2c(c1)S(=O)(=O)N=C1CCCCCN12)C12CC3CC(CC(C3)C1)C2 (stereo unspecified) do in these assays?
Yeast superoxide: 101.0; NR3A LBD binder: 18.3*; NALP1 yeast inh: 28.2; dFosB activator: 4.1; UBC13 polyUb: -1.4

Results for Clc1cccc(N/N=C/c2ccncc2)c1 ?
Yeast superoxide: 84.4; NR3A LBD binder: 19.6*; NALP1 yeast inh: 7.8; dFosB activator: 1.7; UBC13 polyUb: 4.9

How did Nc1nonc1-n1nnc(C(=O)N/N=C/c2ccc(OCc3ccccc3F)cc2)c1CNc1ccccc1 do in these assays?
Yeast superoxide: 121.7; NR3A LBD binder: 34.0*; NALP1 yeast inh: 11.0; dFosB activator: -12.4; UBC13 polyUb: -11.1

Results for O=C(CCC(=O)OCC(=O)c1ccc(Br)cc1)NC1CCCCC1 ?
Yeast superoxide: 99.8; NR3A LBD binder: 10.2*; NALP1 yeast inh: -1.1; dFosB activator: -5.6; UBC13 polyUb: -5.0

How did Cc1ccccc1OCC(=O)NC(=S)Nc1cccc2cc(O)ccc12 do in these assays?
Yeast superoxide: 95.1; NR3A LBD binder: 19.5*; NALP1 yeast inh: 12.7; dFosB activator: 6.9; UBC13 polyUb: -37.3

How did CN1CCN(S(=O)(=O)c2cccc(C(=O)N(Cc3nnc(-c4ccccc4Cl)o3)C3CC3)c2)CC1 do in these assays?
Yeast superoxide: 91.8; NR3A LBD binder: 1.0; NALP1 yeast inh: 29.6; dFosB activator: -4.4; UBC13 polyUb: 13.1

How did COc1ccc(NS(=O)(=O)c2cccc(C(=O)N/N=C(/C)c3ccc(-n4ccnc4)cc3)c2)cc1 do in these assays?
NR3A LBD binder: -3.4; dFosB activator: 9.0

What do the screens show for `O=C(NC1CCCCCC1)c1ccco1`?
Yeast superoxide: 97.3; NR3A LBD binder: 3.4; NALP1 yeast inh: -8.1; dFosB activator: 1.8; UBC13 polyUb: 1.6

Screening data as filed in PubChem.
